Reference: ChEMBL document CHEMBL2218924, “A broad activity screen in support of a chemogenomic map for kinase signalling research and drug discovery” (Biochem J, 2013)

Columns and labels:
[1] = biological target: Vascular endothelial growth factor receptor 1 (Homo sapiens) (UniProt P17948); conditions: at 1 µM
[2] = biological target: Vascular endothelial growth factor receptor 1 (Homo sapiens) (UniProt P17948); conditions: at 10 µM
[3] = biological target: Receptor-type tyrosine-protein kinase FLT3 (Homo sapiens) (UniProt P36888); conditions: at 1 µM
[4] = biological target: Receptor-type tyrosine-protein kinase FLT3 (Homo sapiens) (UniProt P36888); conditions: at 10 µM
[5] = biological target: Focal adhesion kinase 1 (Homo sapiens) (UniProt Q05397); conditions: at 10 µM
[6] = biological target: Fibroblast growth factor receptor 1 (Homo sapiens) (UniProt P11362); conditions: at 1 µM
[7] = biological target: Fibroblast growth factor receptor 1 (Homo sapiens) (UniProt P11362); conditions: at 10 µM
[8] = biological target: Fibroblast growth factor receptor 3 (Homo sapiens) (UniProt P22607); conditions: at 10 µM
[9] = biological target: Fibroblast growth factor receptor 4 (Homo sapiens) (UniProt P22455); conditions: at 1 µM
[10] = biological target: Tyrosine-protein kinase Fer (Homo sapiens) (UniProt P16591); conditions: at 1 µM
[11] = biological target: Tyrosine-protein kinase Fer (Homo sapiens) (UniProt P16591); conditions: at 10 µM
[12] = biological target: Tyrosine-protein kinase Fes/Fps (Homo sapiens) (UniProt P07332); conditions: at 1 µM
[13] = biological target: Tyrosine-protein kinase Fes/Fps (Homo sapiens) (UniProt P07332); conditions: at 10 µM
[14] = biological target: Tyrosine-protein kinase Fgr (Homo sapiens) (UniProt P09769); conditions: at 1 µM
[15] = biological target: Tyrosine-protein kinase Fgr (Homo sapiens) (UniProt P09769); conditions: at 10 µM
[16] = biological target: Vascular endothelial growth factor receptor 3 (Homo sapiens) (UniProt P35916); conditions: at 1 µM
[17] = biological target: Fibroblast growth factor receptor 2 (Homo sapiens) (UniProt P21802); conditions: at 1 µM
[18] = biological target: Fibroblast growth factor receptor 2 (Homo sapiens) (UniProt P21802); conditions: at 10 µM
[19] = biological target: Fibroblast growth factor receptor 3 (Homo sapiens) (UniProt P22607); conditions: at 1 µM
[20] = biological target: Fibroblast growth factor receptor 4 (Homo sapiens) (UniProt P22455); conditions: at 10 µM

Chain of Vascular endothelial growth factor receptor 3 (Homo sapiens) (P35916 whole entry): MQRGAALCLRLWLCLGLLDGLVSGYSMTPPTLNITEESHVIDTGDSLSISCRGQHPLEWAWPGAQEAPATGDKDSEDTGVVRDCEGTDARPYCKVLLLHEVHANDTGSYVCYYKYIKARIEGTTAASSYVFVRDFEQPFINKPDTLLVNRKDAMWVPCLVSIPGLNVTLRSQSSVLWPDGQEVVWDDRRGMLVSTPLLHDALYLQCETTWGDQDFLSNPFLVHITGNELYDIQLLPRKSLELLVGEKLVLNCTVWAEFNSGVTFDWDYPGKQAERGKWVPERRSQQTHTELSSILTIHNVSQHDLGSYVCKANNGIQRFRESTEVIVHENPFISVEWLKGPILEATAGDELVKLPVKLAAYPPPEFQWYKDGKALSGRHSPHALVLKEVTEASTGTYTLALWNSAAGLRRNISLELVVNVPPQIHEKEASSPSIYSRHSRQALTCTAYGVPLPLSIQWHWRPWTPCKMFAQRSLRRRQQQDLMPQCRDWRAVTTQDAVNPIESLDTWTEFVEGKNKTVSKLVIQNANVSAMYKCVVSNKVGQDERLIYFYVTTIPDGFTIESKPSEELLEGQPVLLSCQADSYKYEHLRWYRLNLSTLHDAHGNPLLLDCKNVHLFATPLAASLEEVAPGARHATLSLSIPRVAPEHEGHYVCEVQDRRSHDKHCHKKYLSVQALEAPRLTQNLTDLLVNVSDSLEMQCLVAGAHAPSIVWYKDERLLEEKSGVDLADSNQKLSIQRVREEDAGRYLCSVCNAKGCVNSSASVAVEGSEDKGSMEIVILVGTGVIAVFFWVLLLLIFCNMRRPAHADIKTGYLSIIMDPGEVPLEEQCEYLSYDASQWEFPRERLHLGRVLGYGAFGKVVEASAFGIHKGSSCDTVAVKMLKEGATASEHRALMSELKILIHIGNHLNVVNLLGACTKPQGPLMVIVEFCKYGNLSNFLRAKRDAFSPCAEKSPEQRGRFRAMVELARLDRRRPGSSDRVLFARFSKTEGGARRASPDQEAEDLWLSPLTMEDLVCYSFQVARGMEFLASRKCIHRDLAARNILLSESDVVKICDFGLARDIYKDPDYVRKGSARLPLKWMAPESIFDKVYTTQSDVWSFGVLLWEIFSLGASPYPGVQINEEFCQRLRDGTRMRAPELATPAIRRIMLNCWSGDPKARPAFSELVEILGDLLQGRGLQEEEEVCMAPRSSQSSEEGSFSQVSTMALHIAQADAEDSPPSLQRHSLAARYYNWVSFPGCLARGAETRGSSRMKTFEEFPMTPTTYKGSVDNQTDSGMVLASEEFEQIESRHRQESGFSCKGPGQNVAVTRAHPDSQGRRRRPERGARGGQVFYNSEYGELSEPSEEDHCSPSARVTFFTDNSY
Chain of Fibroblast growth factor receptor 1 (Homo sapiens) (P11362 22-822 limits assumed): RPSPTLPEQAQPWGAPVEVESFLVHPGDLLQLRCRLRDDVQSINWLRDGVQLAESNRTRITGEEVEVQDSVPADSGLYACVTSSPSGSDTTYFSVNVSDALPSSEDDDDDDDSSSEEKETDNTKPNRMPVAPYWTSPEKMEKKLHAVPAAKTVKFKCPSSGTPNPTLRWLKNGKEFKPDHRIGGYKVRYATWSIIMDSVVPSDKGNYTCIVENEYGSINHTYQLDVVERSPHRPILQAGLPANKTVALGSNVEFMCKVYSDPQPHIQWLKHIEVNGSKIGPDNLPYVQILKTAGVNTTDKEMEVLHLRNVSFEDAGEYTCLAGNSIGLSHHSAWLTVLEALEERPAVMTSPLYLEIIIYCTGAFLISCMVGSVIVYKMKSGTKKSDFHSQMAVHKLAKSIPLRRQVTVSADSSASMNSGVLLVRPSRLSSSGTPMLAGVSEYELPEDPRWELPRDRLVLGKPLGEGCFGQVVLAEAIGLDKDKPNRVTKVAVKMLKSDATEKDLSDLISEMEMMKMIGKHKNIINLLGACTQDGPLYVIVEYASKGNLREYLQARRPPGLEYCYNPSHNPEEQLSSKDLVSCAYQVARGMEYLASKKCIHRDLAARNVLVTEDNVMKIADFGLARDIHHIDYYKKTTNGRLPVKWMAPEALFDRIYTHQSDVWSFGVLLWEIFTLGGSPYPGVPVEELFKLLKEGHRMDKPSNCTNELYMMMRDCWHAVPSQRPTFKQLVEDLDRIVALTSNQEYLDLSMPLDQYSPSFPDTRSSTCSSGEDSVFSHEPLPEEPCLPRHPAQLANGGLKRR
Chain of Receptor-type tyrosine-protein kinase FLT3 (Homo sapiens) (P36888 whole entry): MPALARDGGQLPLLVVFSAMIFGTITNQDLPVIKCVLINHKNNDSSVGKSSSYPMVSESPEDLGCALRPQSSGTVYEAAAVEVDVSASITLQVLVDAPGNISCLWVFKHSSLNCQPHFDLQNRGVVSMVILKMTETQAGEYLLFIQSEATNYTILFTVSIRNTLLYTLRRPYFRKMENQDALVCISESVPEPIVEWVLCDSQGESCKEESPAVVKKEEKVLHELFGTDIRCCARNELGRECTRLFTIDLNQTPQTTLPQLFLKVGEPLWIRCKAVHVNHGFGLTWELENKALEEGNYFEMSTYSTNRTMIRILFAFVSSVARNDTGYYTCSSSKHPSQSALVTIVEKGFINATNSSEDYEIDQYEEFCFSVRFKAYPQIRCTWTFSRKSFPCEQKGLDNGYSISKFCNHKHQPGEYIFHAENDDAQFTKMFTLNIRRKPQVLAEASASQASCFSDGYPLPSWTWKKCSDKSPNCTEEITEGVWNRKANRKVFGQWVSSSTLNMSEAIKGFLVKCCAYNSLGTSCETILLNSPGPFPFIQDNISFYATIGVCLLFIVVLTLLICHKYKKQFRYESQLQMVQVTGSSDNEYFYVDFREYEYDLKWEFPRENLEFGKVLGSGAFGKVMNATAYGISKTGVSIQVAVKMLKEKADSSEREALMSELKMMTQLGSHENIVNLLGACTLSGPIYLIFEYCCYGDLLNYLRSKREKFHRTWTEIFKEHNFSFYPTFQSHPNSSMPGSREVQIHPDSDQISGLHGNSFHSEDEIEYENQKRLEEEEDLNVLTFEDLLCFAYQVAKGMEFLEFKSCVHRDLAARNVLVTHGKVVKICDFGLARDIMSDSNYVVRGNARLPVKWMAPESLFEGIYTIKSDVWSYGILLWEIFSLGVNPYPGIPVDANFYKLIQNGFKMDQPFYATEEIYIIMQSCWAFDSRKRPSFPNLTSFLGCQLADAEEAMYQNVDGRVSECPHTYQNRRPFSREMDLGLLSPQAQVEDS
Chain of Fibroblast growth factor receptor 3 (Homo sapiens) (P22607 23-806 limits assumed): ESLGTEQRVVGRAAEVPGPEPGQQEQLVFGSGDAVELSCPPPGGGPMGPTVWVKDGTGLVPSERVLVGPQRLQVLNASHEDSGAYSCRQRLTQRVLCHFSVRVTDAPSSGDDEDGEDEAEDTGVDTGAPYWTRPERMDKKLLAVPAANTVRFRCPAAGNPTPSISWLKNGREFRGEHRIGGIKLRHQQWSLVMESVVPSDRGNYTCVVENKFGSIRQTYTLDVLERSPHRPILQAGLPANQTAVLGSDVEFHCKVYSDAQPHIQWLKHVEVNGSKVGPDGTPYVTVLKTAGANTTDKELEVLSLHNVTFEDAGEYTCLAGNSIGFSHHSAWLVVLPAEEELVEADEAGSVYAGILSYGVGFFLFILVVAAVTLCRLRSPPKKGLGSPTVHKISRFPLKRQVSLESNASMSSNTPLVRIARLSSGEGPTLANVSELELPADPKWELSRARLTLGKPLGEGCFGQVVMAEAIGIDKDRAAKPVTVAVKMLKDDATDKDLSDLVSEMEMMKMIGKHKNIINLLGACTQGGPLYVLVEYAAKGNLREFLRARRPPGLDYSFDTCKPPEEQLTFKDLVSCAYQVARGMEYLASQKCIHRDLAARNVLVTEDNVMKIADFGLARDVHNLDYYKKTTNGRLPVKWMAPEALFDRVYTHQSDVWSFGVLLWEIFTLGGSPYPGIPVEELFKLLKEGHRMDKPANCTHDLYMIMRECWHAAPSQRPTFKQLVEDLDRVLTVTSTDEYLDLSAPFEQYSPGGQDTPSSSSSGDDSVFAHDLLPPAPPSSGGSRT
Chain of Fibroblast growth factor receptor 2 (Homo sapiens) (P21802 22-821 limits assumed): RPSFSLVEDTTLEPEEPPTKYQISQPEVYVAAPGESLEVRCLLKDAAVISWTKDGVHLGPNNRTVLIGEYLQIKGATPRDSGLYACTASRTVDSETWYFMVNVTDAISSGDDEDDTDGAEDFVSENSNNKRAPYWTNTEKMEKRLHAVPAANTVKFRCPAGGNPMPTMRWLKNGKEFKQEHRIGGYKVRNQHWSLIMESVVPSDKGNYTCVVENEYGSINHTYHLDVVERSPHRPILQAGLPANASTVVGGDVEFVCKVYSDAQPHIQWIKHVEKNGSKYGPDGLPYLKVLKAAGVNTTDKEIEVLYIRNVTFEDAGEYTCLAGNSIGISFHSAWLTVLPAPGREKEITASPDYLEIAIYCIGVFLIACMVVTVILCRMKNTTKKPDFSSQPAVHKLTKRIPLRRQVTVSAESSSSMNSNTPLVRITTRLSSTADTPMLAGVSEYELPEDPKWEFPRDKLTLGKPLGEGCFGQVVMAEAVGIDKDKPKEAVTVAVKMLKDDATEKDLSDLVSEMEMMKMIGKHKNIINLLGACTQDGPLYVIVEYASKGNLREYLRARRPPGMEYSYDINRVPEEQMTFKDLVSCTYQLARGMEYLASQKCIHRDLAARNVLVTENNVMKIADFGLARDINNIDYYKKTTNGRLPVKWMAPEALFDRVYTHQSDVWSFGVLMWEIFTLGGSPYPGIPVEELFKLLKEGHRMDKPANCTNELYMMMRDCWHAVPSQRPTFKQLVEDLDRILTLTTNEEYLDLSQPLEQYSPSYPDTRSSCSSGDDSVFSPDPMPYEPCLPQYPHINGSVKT

Structure (SMILES) | residual activity [1] [%] | residual activity [2] [%] | residual activity [3] [%] | residual activity [4] [%] | residual activity [5] [%] | residual activity [6] [%] | residual activity [7] [%] | residual activity [8] [%] | residual activity [9] [%] | residual activity [10] [%] | residual activity [11] [%] | residual activity [12] [%] | residual activity [13] [%] | residual activity [14] [%] | residual activity [15] [%] | residual activity [16] [%] | residual activity [17] [%] | residual activity [18] [%] | residual activity [19] [%] | residual activity [20] [%]
CN[C@@H]1C[C@H]2O[C@@](C)([C@@H]1OC)n1c3ccccc3c3c4c(c5c6ccccc6n2c5c31)C(=O)NC4 | 0 | -1 | -1 | -1 | – | – | – | – | – | – | – | – | – | – | – | – | – | – | – | –
CC(C)[C@H](CO)Nc1nc(Nc2cccc(Cl)c2)c2ncn(C(C)C)c2n1 | 88 | 43 | 17 | 2 | 13 | 98 | 15 | 56 | 118 | 90 | 26 | 79 | 19 | 23 | 0 | 42 | – | – | – | –
O=C1Nc2ccc3ncsc3c2/C1=C/c1c[nH]cn1 | 1 | 0 | 1 | 0 | 13 | 9 | 1 | 9 | 112 | – | 40 | 62 | 15 | 47 | 15 | 0 | 18 | 3 | 19 | 84
COc1cc(OC)c(/C=C2\C(=O)Nc3ccccc32)c(OC)c1 | 92 | 94 | 83 | 72 | 81 | 107 | 88 | – | – | 97 | 94 | 102 | 92 | 86 | 76 | 76 | 102 | 90 | – | –
COC(=O)[C@@]1(O)C[C@H]2O[C@]1(C)n1c3ccccc3c3c4c(c5c6ccccc6n2c5c31)C(=O)NC4 | 0 | 0 | 0 | 1 | 5 | 10 | 11 | 2 | 88 | 2 | 0 | 7 | 1 | 3 | -1 | 0 | 20 | 2 | 17 | 36
CCn1cnc2c(Nc3cccc(Cl)c3)nc(N[C@@H]3CCCC[C@@H]3N)nc21 | 63 | 15 | 18 | 1 | 12 | 76 | 11 | 53 | 118 | 85 | 39 | 55 | 9 | 18 | 3 | 50 | – | 34 | 113 | 79
C[S+]([O-])c1ccc(-c2nc(-c3ccc(F)cc3)c(-c3ccncc3)[nH]2)cc1 (stereo not drawn) | 101 | 39 | – | 82 | 115 | 142 | 90 | 99 | 110 | 107 | 109 | 112 | 105 | 87 | 51 | 93 | 99 | 81 | 115 | 97
O=[N+]([O-])/C=C/c1ccc2c(c1)OCO2 | 97 | 91 | 95 | 69 | 72 | 115 | 94 | 107 | 135 | 114 | 98 | 113 | 77 | 90 | 92 | 88 | 108 | 97 | 104 | 104
CCc1nc(-c2ccc(OC)cc2)[nH]c1-c1ccncc1 | – | – | – | – | 81 | 104 | 80 | 124 | 102 | 104 | 101 | 109 | 105 | 111 | 102 | 100 | 121 | – | – | 109
CC(C)(C)c1cc(C=C(C#N)C#N)cc(Br)c1O | 102 | 82 | – | – | 104 | 108 | – | 99 | 118 | 120 | 107 | 125 | 98 | 113 | 96 | 96 | 99 | 105 | 126 | 102
c1cc(-c2cnn3cc(-c4ccc(OCCN5CCCCC5)cc4)cnc23)ccn1 | 0 | 0 | 0 | -1 | – | 47 | 5 | – | – | – | – | 87 | 31 | 28 | 2 | 1 | – | – | – | 72
O=C1NC(=O)c2c1c1c3ccccc3n3c1c1c2c2ccccc2n1C1CCC3O1 | 7 | 4 | 24 | 3 | – | 72 | 41 | 92 | – | 33 | 20 | 90 | 99 | – | – | 0 | 83 | 78 | 82 | –
O=C1c2ccccc2-c2nc3nnnn3nc21 | – | – | 103 | 78 | – | 113 | 81 | 132 | 118 | 112 | 103 | – | – | 104 | 78 | – | 118 | 135 | 125 | 106
N/C(=N\[N+](=O)[O-])N/N=C\c1ccc(-c2cccc([N+](=O)[O-])c2)o1 | 86 | 72 | 73 | 48 | – | – | – | 92 | – | – | – | – | – | – | – | 58 | – | 92 | 95 | –
O=c1[nH]c2ccccc2n1C1CCN(Cc2ccc(-c3nc4cc5[nH]cnc5cc4nc3-c3ccccc3)cc2)CC1 | 103 | 86 | 95 | 38 | 87 | 112 | 38 | 99 | 111 | 112 | 99 | 120 | 97 | 107 | 83 | 100 | 111 | 78 | 115 | 88
COc1cc2ncnc(Nc3ccc(OCc4ccccc4)cc3)c2cc1OC | 57 | 27 | 40 | 24 | 81 | 88 | 69 | 100 | 122 | 111 | 98 | 131 | 97 | 67 | 42 | 6 | 100 | 109 | 97 | 99
COc1ccc2c(c[n+](C)c3c4cc5c(cc4ccc23)OCO5)c1OC | 96 | 47 | 92 | 75 | 93 | 85 | 44 | 57 | – | – | 80 | 121 | 76 | – | 77 | 85 | – | – | – | 100
COc1ccc2c(c1)/C(=C/c1cnc[nH]1)C(=O)N2 | – | – | 10 | 0 | 25 | 65 | 3 | 14 | – | – | – | – | – | 69 | 16 | – | 53 | 12 | 61 | –
